The record followed here is PubChem BioAssay AID720504 (National Center for Advancing Translational Sciences (NCATS), 2013).

The campaign covered roughly 360,000 compounds. About 10,000 (2.8%) were called active. Another 4% or so got no clear call; they are omitted. What follows is part of a selection rich in actives, with near analogues and random picks from the rest. A number with no mark means an inactive call. The call rests on the fitted dose curve; in most records, active means well fitted inhibition curve with a large enough effect; inconclusive means small, poorly fitted or top-dose-only effect; inactive means flat fitted curve, though single readings scatter.
On the % scale 0 is the no-effect control and ±100 the full control effect; potency means the concentration at half of the fitted maximal effect.

For the assay, the target named is Serine/threonine-protein kinase PLK1 (Homo sapiens) (UniProt P53350). Put plainly: qHTS for Inhibitors of PLK1-PDB (polo-like kinase 1 - polo-box domain): Primary Screen. Further: nearly all actives have a fitted effect of over 65% in size. On max response, negative = inhibition: series mostly up to about 57 µM. The settings on record: Plk1 PBD binding of FITC phosphopeptide, fluorescence polarization. In general terms: In qHTS, concentration-response curves come from the screen itself.
Chain of Serine/threonine-protein kinase PLK1 (Homo sapiens) (P53350 whole entry, looked up, the tested form may be a part): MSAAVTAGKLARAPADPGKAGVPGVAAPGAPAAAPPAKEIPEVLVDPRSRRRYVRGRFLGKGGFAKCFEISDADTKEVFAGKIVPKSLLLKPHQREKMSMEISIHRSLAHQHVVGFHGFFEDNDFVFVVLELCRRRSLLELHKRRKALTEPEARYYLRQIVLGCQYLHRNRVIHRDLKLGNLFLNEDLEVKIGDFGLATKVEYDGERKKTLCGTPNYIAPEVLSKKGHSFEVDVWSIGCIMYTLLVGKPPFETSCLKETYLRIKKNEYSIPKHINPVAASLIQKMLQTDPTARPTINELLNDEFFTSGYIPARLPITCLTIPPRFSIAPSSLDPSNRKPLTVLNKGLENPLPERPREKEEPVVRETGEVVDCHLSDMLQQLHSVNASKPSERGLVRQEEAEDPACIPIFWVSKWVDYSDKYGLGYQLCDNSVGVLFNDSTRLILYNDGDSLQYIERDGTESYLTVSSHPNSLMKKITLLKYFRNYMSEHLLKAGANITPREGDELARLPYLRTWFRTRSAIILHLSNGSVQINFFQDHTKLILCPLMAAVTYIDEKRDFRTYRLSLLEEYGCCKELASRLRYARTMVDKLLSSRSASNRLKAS
As to `C[C@@H]1CC2=C(C(=O)OC(C)(C)O2)[C@@H](C2CC2)O1`, the max response, negative = inhibition is -2.71%.
Still for that read-out and setting: to `CN(C(=O)COC(=O)c1ccc(Br)o1)c1c(N)n(Cc2ccccc2)c(=O)[nH]c1=O` belongs 2.32%.
Same read-out and setting: under `O=C1NC(O)CCN1C1CC(O)C(CO)O1` (stereo unspecified) stands -1.57%.
Still for that read-out and setting: to `CN(C)c1cccc(NC(=O)c2ccc(-c3ccc(F)c(F)c3)c3ccoc23)c1` belongs -11%.
For `C[C@@H]1CN([C@@H](C)CO)S(=O)(=O)c2ccc(C#Cc3cccc(F)c3)cc2O[C@H]1CN(C)S(=O)(=O)c1cn(C)cn1`, the max response, negative = inhibition is -28.6%.
Regarding `Cc1ccc(C(=O)N2CCCCCC2)cc1Br`, the Potency is 26.7 µM (active).
Consider `Cc1ccnc(SC2CC(=O)N(c3ccccc3)C2=O)n1` (stereo unspecified), for which the max response, negative = inhibition is -15.5%.
On the same count and under the same terms, to `COc1cc(F)ccc1-c1cc(C(=O)NCC2CCCCC2)[nH]n1` belongs 1.4%; to `CCOc1ccc(C(=O)COC(=O)c2ccc(-n3cnnn3)cc2)cc1`, 2.47%; to `COc1ccc(C(=O)NCC2CCCO2)cc1S(=O)(=O)NCc1ccc(Cl)cc1` (stereo unspecified), -11.7%.
Regarding `COCCNC(=S)Nc1cc(S(=O)(=O)N2CCOCC2)ccc1N1CCCCC1`, the Potency was 2.99 µM (active).
For the compound `CN1CCN(C(=O)c2ccc(NC(=O)c3ccc(Br)o3)cc2)CC1`, the max response, negative = inhibition is -7.09%.
The same measure, in the same setting: to `CC(=O)c1ccc(-c2cnc3c(NC=O)cc(-c4cccc(NS(C)(=O)=O)c4)cn23)cc1` belongs 2.12%.
Turning to `O=C(O)CCCC(=O)N1N=C(c2ccco2)CC1c1ccco1` (stereo unspecified), the max response, negative = inhibition was -14%.
Same read-out and setting: to `CC(=O)c1cccc(-c2cnc3c(NC=O)cc(-c4ccc(N5CCN(C)CC5)cc4)cn23)c1` belongs 2.15%.
Take `CCCc1[nH]nc2c1C(c1ccc(Br)s1)C(C#N)=C(N)O2` (stereo unspecified): the Potency was 23.8 µM (active).
As to `COc1cc(/C=C2/C(=O)ON=C2C)ccc1OCc1cccc(F)c1`, the Potency was 1.06 µM (active).
As for `CC1(c2cccc(N)c2)OCCO1`, the max response, negative = inhibition was -12.9%.
The same measure, in the same setting: under `O=C(COC(=O)Cc1ccc(Cl)cc1Cl)NCc1ccco1` stands -7.73%.
On to `Cc1nn(C)c(C)c1C(C)NC(=O)c1ccc(OC2CCN(Cc3ccccn3)CC2)cc1` (stereo unspecified), for which the Potency is 2.12 µM (active).
For `O=C(Cc1ccc2c(c1)CCCC2)Nc1ccccc1Cl`, the Potency was 16.8 µM (active).
Take `Cc1ccccc1C(=O)Nc1ccccc1NC(=O)c1ccccc1C`: the max response, negative = inhibition is -16.3%.
As to `O=C1C(Cl)=C(Oc2ccccc2)C(=O)c2ccccc21`, the Potency is 1.68 µM (active).
As for `Cc1ccc([C@H]2C[C@H](O)[C@@H](n3cc(COC(=O)c4ccccc4)nn3)CN2CC2CCCCC2)cc1`, the max response, negative = inhibition was 7.82%.
Same read-out and setting: under `CCc1nc2c(OCc3cccc(OC)c3)cccn2c1N(C)C(=O)C(C)C` stands -12%.
On the same count and under the same terms, under `CCc1nc2ccc(C(=O)Nc3cc(-c4ccccc4)ccc3OC)cn2c1N(CC)CC(=O)N(C)C` stands -4.06%.
With `Cc1ccc(-c2nc3ccc(Br)cn3c2Cc2ccccc2C(F)(F)F)cc1`, the max response, negative = inhibition is -28.5%.
For `COC(=O)[C@]12CCCCC=C1N(Cc1ccc3c(c1)OCO3)C(=O)[C@H](CC(=O)NCc1cccs1)C2`, the max response, negative = inhibition is -8.01%.
Same read-out and setting: under `Cc1ccc(-n2nc3c(=O)n(C(C)C(=O)NCc4ccc5c(c4)OCO5)nc(C)c3c2C)cc1` (stereo unspecified) stands -18.3%; under `COc1ccc(/C=C2/C(=O)OCc3cc(OC)c(OC)cc32)c(OC)c1`, -13%.
As to `O=C(CSC1=NCCS1)Nc1nc(-c2ccccc2)cs1`, the max response, negative = inhibition was -11.4%.
Same read-out and setting: to `COc1ccc(CCNC(=O)CN(c2ccccc2)S(=O)(=O)c2ccccc2)cc1` belongs -1.56%; to `O=C(C1CCCO1)N1CCN(C(=O)C23CC4CC(CC(C4)C2)C3)CC1` (stereo unspecified), -0.452%.
Regarding `CC1=C(C(=O)N2CCOCC2)CC(CC(=O)NCc2cccs2)C(=O)N1CCCN1CCCC1=O` (stereo unspecified), the max response, negative = inhibition is -11.8%.
For the compound `COc1ccc(NC(=O)C(NC(C)=O)C(=O)NCc2ccccc2Cl)cc1` (stereo unspecified), the Potency was 15 µM (active).
For `CC(=O)NC(c1cccc(F)c1)c1nc(-c2cccc(F)c2)cs1` (stereo unspecified), the max response, negative = inhibition was -0.575%.
Take `CCN(CC)CCn1c2c(c(SCC(=O)Nc3nc4ccccc4s3)nc1=O)CCCC2`: the max response, negative = inhibition was -2.27%.
As for `CCC(C)Sc1nc2c(c(=O)[nH]c(=O)n2C)n1CC(O)COc1cccc2ccccc12` (stereo unspecified), the Potency was 18.9 µM (active).
As for `COc1cccc2sc(N(CCCN(C)C)C(=O)CCS(=O)(=O)c3ccccc3)nc12`, the Potency is 10.6 µM (active).
For `CCn1c(SCC(=O)Nc2ccc(S(=O)(=O)Nc3onc(C)c3C)cc2)nnc1-c1ccccc1`, the max response, negative = inhibition is 3.27%.
Same read-out and setting: to `CN1OC[C@@H]2CN(C(=O)c3cccnc3)[C@H](c3ccc(N4CCCCC4)cc3)C[C@@H]21` belongs -6.62%.
As for `C[C@@H]1CN([C@H](C)CO)C(=O)c2cc(-c3ccc(F)cc3)cnc2O[C@H]1CN(C)C(=O)c1ccc(F)cc1`, the max response, negative = inhibition was -26.3%.
The same measure, in the same setting: under `COc1ccc(CC(=O)NCc2nnc(SCC(=O)Nc3nccs3)n2C)cc1` stands 3.83%.
As for `COc1cccc(-c2cnc3c(NC(C)=O)cc(-c4cccc(NC(C)=O)c4)cn23)c1`, the max response, negative = inhibition was -1.26%.
Still for that read-out and setting: to `Cn1nc(N)c2ncc(C(Cl)(Cl)Cl)nc21` belongs -4.91%; to `C=CCn1c(SCc2cccc(F)c2)nc2cc(C(=O)N3CCC(C(N)=O)CC3)ccc2c1=O`, -5.4%; to `CC1(C(=O)NCc2ccco2)Cc2c(-c3ccc4c(c3)OCO4)ccnc2O1` (stereo unspecified), -5.07%.
`COc1ccc(C(NC(=O)C2CCN(CCCc3ccccc3)CC2)c2cccs2)cc1` (stereo unspecified): the max response, negative = inhibition was -15.3%.
With `O=C(Nc1ccc(Cl)cc1)C1Cc2c(-c3ccc4c(c3)OCO4)ccnc2O1` (stereo unspecified), the max response, negative = inhibition was -2.05%.
The same measure, in the same setting: under `CCCNC(=O)C1(C)CCN(Cc2csc(-c3ccc(Cl)cc3)n2)C1` (stereo unspecified) stands -6.86%.
Regarding `COc1c(O)ccc2c1CN1CCc3cc4c(cc3C1C2)OCO4` (stereo unspecified), the Potency was 23.8 µM (active).
In the case of `CCOc1ccc(-n2c(SCC(N)=O)nnc2-c2ccco2)cc1`, the Potency is 15 µM (active).
For `COc1ccc([C@H]2N[C@]3(CCCN(Cc4ccco4)C3=O)[C@H]3C(=O)N(C)C(=O)[C@@H]23)cc1`, the max response, negative = inhibition was -10.5%.
As for `CCNC(=O)C1CCCN(C(=O)c2cc(F)ccc2C)CC1` (stereo unspecified), the max response, negative = inhibition is -1.52%.
Same read-out and setting: under `COc1ccc(-c2cnc3c(c2)C(=O)N([C@H](C)CO)C[C@@H](C)[C@H](CN(C)Cc2ccccc2)O3)cc1` stands -12.1%; under `N#CC1=C(N)Oc2n[nH]c(CSc3ccccc3)c2C12C(=O)Nc1ccccc12` (stereo unspecified), -12.8%.
As for `CCOC(=O)[C@H]1Nc2ccc(Cl)cc2[C@@H]2[C@H]1C1CC(c3ccccc31)N2C(=O)OCc1ccccc1` (stereo partly specified), the max response, negative = inhibition is -10.8%.
The same measure, in the same setting: to `CC(C)n1c(=S)[nH]c2cc(C(F)(F)F)ccc21` belongs -24.5%.
For the compound `Nc1nc2cc(Cl)ccc2n1N`, the max response, negative = inhibition was -1.19%.
Still for that read-out and setting: to `CC(=O)c1nn(-c2ccccc2)c(=Nc2ccccc2)cc1C` belongs -4.39%; to `O=C(NCc1cccnc1)c1cc(C2CCCN(C(=O)CCCc3ccccc3)C2)on1` (stereo unspecified), 7.06%.
With `Cc1ccccc1S(=O)(=O)N1[C@@H](c2cccc(Cl)c2)C(C(=O)OC(C)(C)C)=CC[C@H]1c1ccc(Cl)cc1`, the max response, negative = inhibition is -12.6%.
Same read-out and setting: to `CCN(CC(=O)Nc1cccc(S(=O)(=O)N2CCCCC2)c1)Cc1ccccc1` belongs 1.36%.
Take `CCc1nc2c(OCCc3cccc(OC)c3)cccn2c1N(C)C(=O)c1ccc(C)cc1`: the max response, negative = inhibition is -4.74%.
Same read-out and setting: under `CCOC(=O)C1(C)CCCN(C(=O)c2ccc(N(C)C)cc2)C1` (stereo unspecified) stands -5.89%; under `COc1ccc(CC(=O)NCC(=O)N/N=C/c2cc(Br)ccc2OC)cc1`, 0.444%; under `CC(CCc1ccccc1)NC(=O)c1ccc(Br)o1` (stereo unspecified), -7.05%.
Same read-out and setting: to `COc1ccc(NC(=O)C2C3CCC(O3)C2C(=O)O)cc1OC` (stereo unspecified) belongs 4.35%.
The same measure, in the same setting: to `OC[C@H]1O[C@@H](c2nc(-c3nc(-c4ccc(F)cc4)no3)cs2)[C@H](O)[C@@H](O)[C@H]1O` belongs -9.06%.
As to `COc1ccc(-c2cn(-c3ccc(OC)cc3)c(=S)[nH]2)cc1`, the Potency is 21.2 µM (active).
Turning to `CC(C)C[C@@H](COCc1ccc(Cl)cc1)N1CCN(C(=O)c2ccc(Cl)cc2Cl)CCC1=O`, the max response, negative = inhibition was -7.05%.
Regarding `COC(=O)c1ccc2nc(-c3ccc(C)cc3)c(Cc3ccc(OC)cc3C)n2c1`, the max response, negative = inhibition was -3.95%.
`CC(C)C[C@@H]1COc2cc(N3CCC[C@@H]3CO)ccc2S(=O)(=O)N1`: the max response, negative = inhibition was 2.66%.
Same read-out and setting: to `Cc1cccc(C)c1NC(=O)C(c1cccc(F)c1)N1CCN(C)CC1` (stereo unspecified) belongs -7.61%; to `CC(=O)c1cccc(NC(=O)C2COc3ccccc3O2)c1` (stereo unspecified), 2.4%.
Take `O=C(NC1CCN(C(=S)NCc2ccco2)CC1)c1ccc(F)cc1`: the Potency is 23.8 µM (active).
In the case of `O=c1[nH]c2ccccc2n2c(-c3ccccc3)nnc12`, the Potency was 0.947 µM (active).
With `CN(C)c1ccc(/C=N/NC(=O)C(O)c2ccc(Br)cc2)cc1` (stereo unspecified), the max response, negative = inhibition was -14.9%.
As for `Cc1ccc(Sc2ccc(NC(=O)c3ccc(F)cc3)cc2C#N)cc1`, the max response, negative = inhibition was -2.21%.
As to `O=C(CSc1cccc[n+]1[O-])c1ccc(-c2ccccc2)cc1`, the Potency is 23.8 µM (active).
Turning to `O=C(CC1SC(=Nc2ccccc2)N(Cc2ccccn2)C1=O)Nc1cccc(Cl)c1` (stereo unspecified), the Potency is 29.9 µM (active).
Turning to `Cc1cccc(C)c1NC(=O)CSc1nc2c([nH]1)c(=O)n(C)c(=O)n2C`, the max response, negative = inhibition is -5.89%.
Consider `CCCCn1nnnc1C(c1cc2ccccc2o1)N(C)Cc1ccc(Cl)c(Cl)c1` (stereo unspecified), for which the max response, negative = inhibition was 5.97%.
`CCn1c(SCC(=O)N2CCCC2=O)nc2ccccc21`: the max response, negative = inhibition was -10%.
The same measure, in the same setting: to `COc1ccc(CCNC(=O)Nc2ccc3c(c2)c(=O)n(C)n3C)cc1OC` belongs -18.9%.
`CCOC(=O)c1sc(=S)n2c1[nH]c(=O)c1ccc(C(=O)OC)cc12`: the Potency is 6.7 µM (active).
For the compound `CCCS(=O)(=O)C(=C1Nc2ccccc2N1)S(=O)(=O)CCC`, the max response, negative = inhibition was -1.93%.
Take `Cc1ccc(Cc2c(-c3ccccc3)nc3ccc(Cl)cn23)cc1`: the max response, negative = inhibition was -1.42%.
Still for that read-out and setting: to `C=CCn1cnc2scc(-c3ccccc3)c2c1=O` belongs -4%.
For the compound `Oc1ccccc1N1CCN(c2ncnc3sc(-c4ccccc4)cc23)CC1`, the Potency was 15 µM (active).
Regarding `CCc1nc2c(OCc3ccc(F)c(F)c3)cccn2c1N(C)C(=O)c1ccco1`, the max response, negative = inhibition was 1.07%.
